Unmarked numbers belong to inactive results. Records with an inconclusive call do not appear. Where a call stands in place of a potency, no number is given. Active and inactive are the calls of the source. The call rests on the fitted dose curve; in most records, active means well fitted curve in the direction sought with a large enough effect; inconclusive means small, poorly fitted or top-dose-only effect, or another doubt; inactive means no such curve, though single readings can be large; an effect the other way counts as inactive or inconclusive.
How the values were obtained:
[1] = qHTS assay for measurement of the activity of small molecule inhibitors on Zika virus induced Caspase-3 activity in human iPSC derived neural progenitor cells (hNPCs) (AID 1224857); further: nearly all actives have a fitted effect of over 65% in size
Procedure, shortened: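 Cells were plated at 350 per well and grown 16 to 20 hours. Compound pretreatment lasted one hour, after which ZIKV (2 FFU/cell) was added for 6 hours. Percent inhibition was normalized between uninfected and infected controls.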

[2] = qHTS assay for measurement of the activity of small molecule inhibitors on Zika virus induced Caspase-3 activity in human astrocytoma cells (AID 1224859)
Procedure, shortened: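 Percent inhibition of virus-induced caspase-3/7 signal is calculated against uninfected and ZIKV-infected control cells. Cells are SNB-19, infected at 2 FFU/cell for 6 h after 1 h compound exposure.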

[3] = P-glycoprotein substrates identified in KB-8-5-11 adenocarcinoma cell line, qHTS therapeutic library screen (AID 1346987); further: nearly all actives have a fitted effect of over 65% in size; further: potency means the concentration at half of the fitted maximal effect
Procedure, shortened: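 KB-8-5-11, a colchicine-selected P-gp-overexpressing KB-3-1 subline, was grown without colchicine for the assay. Cells were seeded at 500 cells/well, dosed in concentration-response and incubated 72 h at 37 degree C, 5% CO2. Viability was read by CellTiter-Glo luminescence.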

[4] = NS1 protein of Zika virus - qHTS assay to identify small molecule inhibitors in human HEK 293 cells (AID 1347053); further: series mostly up to about 46 µM; nearly all actives have a fitted effect of over 55% in size
Procedure, shortened: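 HEK 293; 20 h pre-culture, 37 C/5% CO2; cpd 1 h pre-infection; ZIKV MR766, MOI = 0.5, 24 h, 37 C; TR-FRET NS1 readout (two anti-NS1 Abs); norm. to no-virus vs infected.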

[5] = qHTS of pediatric cancer cell lines to identify multiple opportunities for drug repurposing: Primary screen for TC32 cells (AID 1347089); further: nearly all actives have a fitted effect of over 60% in size; further: potency means the concentration at half of the fitted maximal effect
Procedure, shortened: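 Luminescent ATP read-out (CellTiter-Glo) of metabolically active TC32 cells after 48 h exposure. Concentration-response curves came from 11-point (MIPE, 0.78 nM–46 µM) or 8-point (NPC, 0.59 nM–46 µM) primary titrations; follow-up used 11 points.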

[6] = qHTS of pediatric cancer cell lines to identify multiple opportunities for drug repurposing: Primary screen for DAOY cells (AID 1347090); further: nearly all actives have a fitted effect of over 55% in size; further: potency means the concentration at half of the fitted maximal effect
Procedure, shortened: (§1)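 Viability measured as metabolically active cells via CellTiter-Glo luminescence following 48 hours of compound exposure, 11-point dilutions in confirmatory testing. 500-1,000 cells/well plated 5 hours before dosing; controls were DMSO and 2.3 µM bortezomib.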

[7] = qHTS of pediatric cancer cell lines to identify multiple opportunities for drug repurposing: Primary screen for SJ-GBM2 cells (AID 1347091); further: potency means the concentration at half of the fitted maximal effect
Procedure, shortened: as §1

[8] = qHTS of pediatric cancer cell lines to identify multiple opportunities for drug repurposing: Primary screen for A673 cells (AID 1347092); further: nearly all actives have a fitted effect of over 45% in size; further: potency means the concentration at half of the fitted maximal effect
Procedure, shortened: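 Cell viability of A673 measured by CellTiter-Glo ATP luminescence after 48 hours compound exposure. Dilution series spanned 0.78 nM to 46 µM (MIPE, 11-point) or 0.59 nM to 46 µM (NPC, 8-point); bortezomib 2.3 uM positive control.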

[9] = qHTS of pediatric cancer cell lines to identify multiple opportunities for drug repurposing: Primary screen for SK-N-MC cells (AID 1347093); further: potency means the concentration at half of the fitted maximal effect
Procedure, shortened: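 Metabolically active cells were quantified by ATP-dependent luminescence (CellTiter-Glo, 15 min at room temperature) following 48 h treatment. Cells had been plated at 500-1,000 per well and settled for 5 h beforehand.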

[10] = qHTS of pediatric cancer cell lines to identify multiple opportunities for drug repurposing: Primary screen for NB-EBc1 cells (AID 1347095); further: potency means the concentration at half of the fitted maximal effect
Procedure, shortened: (§2)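 Viability was measured as metabolically active cells after 48 hours of treatment, read by CellTiter-Glo luminescence. Compounds were tested at multiple final concentrations, giving concentration-response curves.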

[11] = qHTS of pediatric cancer cell lines to identify multiple opportunities for drug repurposing: Primary screen for U-2 OS cells (AID 1347096); further: nearly all actives have a fitted effect of over 50% in size; further: potency means the concentration at half of the fitted maximal effect
Procedure, shortened: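 Viability after 48 h compound treatment at 37C, 500-1,000 cells/well, read as ATP luminescence with CellTiter-Glo. Primary screens used 11-point (MIPE, 0.78 nM-46 µM) or 8-point (NPC, 0.59 nM-46 µM) final concentrations; follow-up screens used 11-point dilutions.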

[12] = qHTS of pediatric cancer cell lines to identify multiple opportunities for drug repurposing: Primary screen for Saos-2 cells (AID 1347097); further: nearly all actives have a fitted effect of over 40% in size; further: potency means the concentration at half of the fitted maximal effect
Procedure, shortened: as §2

[13] = qHTS of pediatric cancer cell lines to identify multiple opportunities for drug repurposing: Primary screen for BT-37 cells (AID 1347094); further: potency means the concentration at half of the fitted maximal effect
Procedure, shortened: as §2

Compound	Potency [1]	outcome [2]	Potency [3]	Potency [4]	Potency [5]	Potency [6]	Potency [7]	Potency [8]	Potency [9]	Potency [10]	Potency [11]	Potency [12]	Potency [13]
O=C(O)c1ccccc1S	inactive	inactive	inactive	inactive	inactive	inactive	inactive	inactive	inactive	inactive	inactive	inactive	–
Cc1cc2nc3ccc(=[N+](C)C)cc-3sc2cc1N	inactive	inactive	6.51 µM (active)	inactive	2.97 µM (active)	13.3 µM (active)	21.1 µM (active)	10.6 µM (active)	1.33 µM (active)	10.6 µM (active)	21.1 µM (active)	2.99 µM (active)	17.4 µM (active)
O=C(OCC(COC(=O)c1cccnc1)(COC(=O)c1cccnc1)COC(=O)c1cccnc1)c1cccnc1	inactive	inactive	inactive	inactive	inactive	inactive	inactive	inactive	inactive	inactive	inactive	inactive	inactive
CC(=O)OCC(=O)[C@@]1(O)[C@H](OC(C)=O)C[C@H]2[C@@H]3CCC4=CC(=O)C=C[C@]4(C)[C@@]3(F)[C@@H](O)C[C@@]21C	inactive	inactive	inactive	inactive	inactive	inactive	inactive	inactive	inactive	inactive	inactive	inactive	inactive
C[C@H](CN1CCCC1)C(=O)c1ccc(C(F)(F)F)cc1	inactive	inactive	inactive	inactive	inactive	inactive	inactive	inactive	inactive	inactive	inactive	inactive	inactive
CCCCCC1Nc2cc(C(F)(F)F)c(S(N)(=O)=O)cc2S(=O)(=O)N1 (stereo not drawn)	inactive	inactive	inactive	inactive	inactive	inactive	inactive	inactive	inactive	inactive	inactive	inactive	inactive
CN1C(CSCC(F)(F)F)Nc2cc(Cl)c(S(N)(=O)=O)cc2S1(=O)=O (stereo not drawn)	inactive	inactive	inactive	inactive	inactive	inactive	inactive	inactive	inactive	inactive	inactive	inactive	inactive
O=C(O)CCC(=O)OC[C@@H](NC(=O)C(Cl)Cl)[C@H](O)c1ccc([N+](=O)[O-])cc1	inactive	inactive	inactive	inactive	inactive	inactive	inactive	inactive	inactive	inactive	inactive	inactive	inactive

— PubChem BioAssay (NCATS)
